FBA Mtb inh: inhibits M. tuberculosis FBA enzyme | inhibition, % at 1 µM | 360,000 compounds, 2.3% hits | purified M. tuberculosis FBA, fluorescence read-out; in the data active = inhibition above about 27%;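 also: 0% = vehicle and 100% = reference inhibitor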
RecA intein inh: inhibitors of M. tuberculosis RecA intein splicing | P9WHJ3 | cell-free RecA intein splicing, fluorescence | inhibition, % (concentration not given with the values) | 290,000 compounds, 0.75% hits | AID 2221; in the data active = inhibition above about 30%; inconclusive = no clear call, values can overlap the other calls;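 also: 0% = vehicle wells and 100% = reference inhibitor control wells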
GDH-TPI inh: inhibits GDH-TPI coupling enzymes, artifact for Mtb FBA screen. GDH-TPI coupled enzyme counterscreen, NADH absorbance. inhibition, % at 4.8 µM. 360,000 compounds, 1.2% hits; in the data active = inhibition above about 30%;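 also: 0% = DMSO wells and 100% = wells lacking the enzyme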
Rv3671c protease: Rv3671c (M. tuberculosis) protease inhibition; inhibition, % at 5.96 µM; P9WHR9; AID 2606; 320,000 compounds, 0.048% hits; in the data active = inhibition above about 38%;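 also: extracellular domain of Rv3671c used as enzyme; 0% = enzyme with DMSO and 100% = no enzyme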
UGM FP inh: inhibitors of M. tuberculosis UDP-galactopyranose mutase; P9WIQ1; purified UGM, fluorescence polarization probe displacement; inhibition, % at 10 µM; 320,000 compounds, 0.06% hits; in the data active = inhibition above about 10%, passing the limit was not always enough; inconclusive = no clear call, values can overlap the other calls
Target sequence (P9WIQ1 whole entry, looked up): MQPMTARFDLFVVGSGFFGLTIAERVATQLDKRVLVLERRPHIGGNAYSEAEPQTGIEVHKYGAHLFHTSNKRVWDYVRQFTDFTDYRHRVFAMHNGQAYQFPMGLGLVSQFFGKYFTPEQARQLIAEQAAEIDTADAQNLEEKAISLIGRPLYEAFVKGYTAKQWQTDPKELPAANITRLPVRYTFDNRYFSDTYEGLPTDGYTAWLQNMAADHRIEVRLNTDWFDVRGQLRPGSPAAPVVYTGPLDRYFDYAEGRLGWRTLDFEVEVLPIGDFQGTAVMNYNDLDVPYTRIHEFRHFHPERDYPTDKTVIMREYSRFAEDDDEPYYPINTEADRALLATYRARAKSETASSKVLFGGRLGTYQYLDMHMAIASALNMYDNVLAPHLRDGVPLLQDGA
Mtb bLac sens: beta-lactam sensitization of Mtb H37Rv; M. tuberculosis H37Rv growth with meropenem, percent inhibition; inhibition, % at 25 µM; 330,000 compounds, 0.27% hits; call rule not given here;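 also: growth measured after seven days incubation then overnight dye step; 0% = bacteria only wells and 100% = bacteria with antibiotic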
* hit, by the source's call; u = inconclusive; x = no result given; + = active, no number. Rows were chosen to be rich in hits. Some 4% of all compounds tested hit in one or more screens of this group.

SMILES	FBA Mtb inh	RecA intein inh	GDH-TPI inh	Rv3671c protease	UGM FP inh	Mtb bLac sens
O=C(Nc1ccc(F)cc1)C(c1ccccc1)N1CCN(S(=O)(=O)c2ccc3ccccc3c2)CC1 (stereo not given)	30*	-2	12	-49	0	3
Cc1ccc2nc(Cl)c3nnnn3c2c1	7	79*	0	-6	0	100
CCC(=O)N1CCC(C)(C(=O)Nc2ccc(OC)c(OC)c2)C1 (stereo not given)	-2	x	-4	x	x	x
COc1ccc(S(=O)(=O)NC(C)C(=O)NCc2ccccn2)cc1Cl (stereo not given)	-1	0	-1	-6	0	1
O=C(N/N=C/C(Cl)=C\c1ccccc1)c1cnccn1	4	0	66*	7	1	0
CCCCn1c(-c2ccccc2)nc2c(=O)n(C)c(=O)[nH]c21	196*	2	5	5	-1	-10
O=C(NC1CCCC1)c1cc(-c2ccc(Cl)cc2Cl)on1	1	4	-4	-5	1	-5
C[C@@H](C(=O)CC(=O)OC(C)(C)C)[C@@H](O)c1c(F)cccc1Cl	8	2	4	-3	0	-7
Cc1ccc(NC(=O)CN(C)C(=O)CSc2nnc(C(F)(F)F)n2C)cc1	4	5	-1	-1	x	-6
CCOC(=O)N1CCC(NC(=O)c2ccc(Cl)cc2)CC1	1	2	2	2	2	-4
CNC(=O)c1sc(-c2cccnc2)nc1C	1	3	7	-8	0	-10
Cc1[nH]c2ccccc2c1/C=N/NC(N)=S	-1	-1	37*	5	-1	92
Nc1ccc(-c2cc3ccccc3c(=O)o2)cc1	2	x	30	0	4	-8
CC(C)N(C(=O)Cn1cc(S(=O)(=O)CC(=O)NC2CCCCC2)c2ccccc21)C(C)C	0	1	-8	2	1	3
O=C(NCc1ccccn1)c1ccc(-c2ccccc2)cc1	5	3	3	4	-1	-1
Cc1cc(N2CCOCC2)nc2ccc(NC(=S)NCCC(C)C)cc12	28*	-2	-1	10	3	31
Cc1ccc(-c2[nH]nc3c2C(c2ccoc2)C(C#N)=C(N)O3)cc1C (stereo not given)	-2	92*	-1	-5	0	7
O=C(N/N=C/c1ccc[nH]1)c1c[nH]c2ccccc12	2	-10	32*	x	x	x
C[C@@H]1CN([C@@H](C)CO)C(=O)CCCn2nncc2CO[C@H]1CN(C)Cc1ccc(Cl)c(Cl)c1	0	x	-7	x	x	x
CC(=O)Nc1oc(-c2cccc3ccccc23)nc1C#N	164*	x	5	-8	-1	-3
Cc1ccc(C(=O)N/N=C\c2ccc[nH]2)cc1[N+](=O)[O-]	1	3	48*	0	1	57
COc1ccccc1C(CNC(=O)CNC(=O)c1cccc(Cl)c1)N1CCCC1 (stereo not given)	0	x	8	x	x	x
Nc1cccc(-c2nc3ccccc3[nH]2)c1	136*	0	9	-2	-11	-3
COCCOC(=O)c1c(N)n(Cc2ccco2)c2nc3ccccc3nc12	150*	-135	30	1	1	38
Cc1ccc(/C=C2\SC(N3CCCCC3)=NC2=O)cc1	2	0	32*	7	1	97
SMILES	FBA Mtb inh	RecA intein inh	GDH-TPI inh	Rv3671c protease	UGM FP inh	Mtb bLac sens
Cc1nnc(Sc2cc(NCCO)c([N+](=O)[O-])c3nonc23)s1	-10	93*	5	x	x	x
COc1ccc(/C=N/NC(=O)c2nnn(-c3nonc3N)c2-c2cccs2)cc1OC	7	2	69*	1	-2	10
CNc1nc(N)c([N+](=O)[O-])c(NCc2ccccc2)n1	-2	-5	42*	5	2	-1
CCCCOC(=O)c1cc(-c2ccc(/C=N/n3cnnc3)o2)ccc1Cl	1	22	31*	-4	-3	6
O=C(c1c[nH]c(C(=O)C(Cl)(Cl)Cl)c1)c1ccc(F)cc1F	-2	34*	-4	5	-1	12
CO[C@H]1C=CO[C@@]2(C)Oc3c(C)c(O)c4c(O)c(c(C=NN5CCN(C)CC5)c(O)c4c3C2=O)NC(=O)C(C)=CC=C[C@H](C)[C@H](O)[C@@H](C)[C@@H](O)[C@@H](C)[C@H](OC(C)=O)[C@@H]1C	-13	u	40*	-9	-1	100
COc1ccc(CCNC(=O)c2cc3c(=O)n4ccccc4nc3n(CCN3CCOCC3)c2=N)cc1	24	-20	7	2	1	10
COc1ccc(C(=O)NCC(=O)N2CCN(C(=O)c3ccco3)CC2)cc1[N+](=O)[O-]	3	x	12	-2	11*	-10

Compound activity (PubChem)
